Bioassay records as filed in PubChem.
This is a sample that favours compounds with a hit; in the whole collection about 19% have one here.
HT1080-NT tox: kills 2HG-producing HT-1080-NT fibrosarcoma cells. actives 1.6% (n = 360,000). HT-1080-NT fibrosarcoma viability, CellTiter-Glo ATP luminescence, 48 h. Potency, µM (titrated, usually from 46.1 µM), for the others: at the highest dose activity, negative = less viability, actives largely listed as cytotoxic;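 note: NT is the 2HG producing partner of a matched IDH1 knockdown line; potency is the fitted concentration of half-maximal effect; 0% = DMSO-treated cells and -100% = media-only wells without cells; nearly all actives have a fitted effect of over 55% in size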
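Viability by CellTiter-Glo luminescence after 48 h compound exposure at 37C of HT-1080-NT cells (750/well, RPMI, 5% FBS). % activity scaled between DMSO wells and medium-only wells, then curve-fitted and categorized by curve class.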
TDP1 cell CPT: DT40-hTDP1 cell growth loss with CPT. chicken DT40 Tdp1-/-;hTDP1 cells + 20 nM CPT, ATP luminescence, 48 h. Potency, µM (top dose mostly 46.2 µM), for inactives: at the highest dose activity change, negative = growth inhibition, usual class: inhibitors. actives 12% (n = 420,000). AID 686979; note: potency is the fitted concentration of half-maximal effect; nearly all actives have a fitted effect of over 55% in size
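Chicken DT40 Tdp1-/- cells stably complemented with human TDP1 were seeded at 400 cells/well in medium containing 20 nM camptothecin, exposed to pin-transferred compounds, and grown at 37 °C for at least 48 hr. Viability was read as ATP luminescence.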
TDP1 cell noCPT: qHTS for Inhibitors of human tyrosyl-DNA phosphodiesterase 1 (TDP1): qHTS in cells in absence of CPT; Potency, µM (top dose mostly 46.2 µM), inactives show at the top dose activity change, negative = growth inhibition, actives largely listed as inhibitors; AID 686978, 2013; DT40 Tdp1-/- hTDP1 cells, no CPT, ATP luminescence, 48 h; actives 15% (n = 420,000); note: potency is the fitted concentration of half-maximal effect; nearly all actives have a fitted effect of over 55% in size
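Readout: luminescence from CellTiter-Glo after 30 min in the dark at RT. Cells: DT40 Tdp1-/- with stable hTDP1, 400/well. Exposure: compounds alone, ≥48 hr, 37 °C.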
HT1080 IDH1KD tx: HT-1080 IDH1 knockdown cell toxicity (counter line) | HT-1080 IDH1 knockdown viability, ATP luminescence, 48 h | Potency, µM (series often up to 46.1 µM), inactives show top-dose activity, negative = toxicity, hits mostly cytotoxic | actives 2% (n = 360,000);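 note: potency is the fitted concentration of half-maximal effect; 0% = DMSO wells and -100% = cell-free medium wells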
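CellTiter-Glo luminescence after 48 h compound exposure at 37 degrees C of IDH1-knockdown HT-1080 cells in 5% FBS RPMI. %Activity scaled between DMSO wells and cell-free media wells, with curves fitted and assigned curve classes.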
IL1B secr inh: inflammasome signaling inhibition, IL-1 beta readout. activity change, % at 57.5 µM. THP-1 LPS/ATP IL-1B secretion, AlphaLISA, 16 h; stronger effect = lower value. actives 4.7% (n = 360,000); in the data active = activity change below about -50%; inconclusive = mostly about -30% to -49%
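Secreted IL-1B measured by AlphaLISA bead assay after 16 h compound exposure of THP-1 cells; compounds (final up to 57.5 uM) added 1 h before LPS (250 ng/mL) and ATP (1.25 mM) stimulation; lower signal means less secretion.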
* = called active by the depositor; ? = inconclusive; nt = no result shown; [ ] = dose if it differs, or a comment. Unless noted, calls come from the whole dose curve; as a rule, active = well fitted curve in the direction sought with a large enough effect; inconclusive = small, poorly fitted or top-dose-only effect, or another doubt; inactive = no such curve, though single readings can be large; an effect the other way counts as inactive or inconclusive. Unless noted, % is set by controls: 0 for no effect and ±100 for the full control effect.

SMILES | HT1080-NT tox | TDP1 cell CPT | TDP1 cell noCPT | HT1080 IDH1KD tx | IL1B secr inh
COc1ccc(/C=C/C(=O)OCC(=O)Nc2cccc(S(=O)(=O)NC3=NCCCCC3)c2)cc1 | -1% | -16% | -20% | 0% | -70*
CCOC(=O)C1CCCN(Cc2cn3c(-c4ccc(Br)cc4)nnc3s2)C1 (stereo unspecified) | nt | 5.2µM* | 6.5µM* | nt | nt
Cc1cc(C(=O)NCc2nc(-c3cccc(NC(=O)c4cc(C)oc4C)c3)oc2C)nc(C)n1 | nt | -15%[9.04 µM] | 21µM* | nt | nt
O=[N+]([O-])c1ccc(Cl)c(C[n+]2cccc3ccccc32)c1 | -16% | 21µM* | 18µM* | -13% | 16
NS(=O)(=O)c1ccc(CNC(=O)c2cc(-c3cccs3)nc3ccccc23)cc1 | -1% | ? | ? | -4% | 7
CN(CC(=O)Nc1c(Cl)cccc1Cl)C(=O)c1ccc2ccccc2n1 | 3% | -22% | 2% | 0% | 0
CC(=O)Nc1ccc(C=NNc2nnc(NN=Cc3ccc(NC(C)=O)cc3)c3ccccc23)cc1 | -3% | 2.9µM* | 4.1µM* | -2% | 0
CCC1(OC(=O)CN(C)C)C(=O)OCc2c1cc1n(c2=O)Cc2cc3c(N)cccc3nc2-1 (stereo unspecified) | 7.3µM* | 0.16µM* | 0.18µM* | 7.3µM* | -97*
CC(/C=C\C=C\c1ccccc1)=N\NC(=O)c1cncc(Br)c1 | -13% | 7.3µM* | 7.3µM* | -29% | 0
CCCCOc1ccc(C(=O)NCCN2CCC(n3c(=O)[nH]c4ccccc43)CC2)cc1 | ? | ? | ? | 16µM* | -17
Cn1c(=O)[nH]c(=O)c2c1nc(SCCCO)n2CCCc1ccccc1 | 0% | -19% | -1% | -5% | 1
Cc1ccc(CNC(=O)C(=O)Nc2c3c(nn2-c2ccc(F)cc2)CSC3)cc1 | nt | ? | 5.2µM* | nt | nt
Cc1cccc(C)c1NC(=O)Nc1nnc([C@H]2C[C@H](O)[C@@H](CO)O2)s1 | 32% | 2% | -13% | 8% | 24
CCN1CCN(Cc2ccc(NC(=O)c3ccc(C)c(NC(=O)C[C@@H]4NC(=O)[C@H](Cc5ccccc5)NC4=O)c3)cc2C(F)(F)F)CC1 | 9% | 5% | 0% | 0% | 64
Cc1ccc(OCCC(=O)Nc2ccc(F)c(F)c2)cc1 | 3% | -25% | ? | 0% | 0
COc1cccc(/C=N/n2cnc3cc(C)c(C)cc32)c1OC | -3% | -5% | ? | ? | nt
COc1cccc(CN2CCC2(C)C(=O)NCc2cccc(C(F)(F)F)c2)c1OC (stereo unspecified) | ? | 13µM* | 13µM* | ? | -1
COc1cccc(CCNC(=O)c2c(O)nc3ccccn3c2=O)c1 | nt | 23µM* | 21µM* | nt | nt
COc1ccc(C(C[N+](=O)[O-])c2c(-c3ccccc3)cc3ccccn23)c(OC)c1 (stereo unspecified) | ? | 2.9µM* | 5.2µM* | ? | -11
COc1cc2nc(C)sc2cc1SC | 4% | ? | ? | 8% | 4
O=C1c2c(-c3ccc(Br)cc3)noc2CCN1Cc1cn(-c2ccc(Cl)cc2)nn1 | ? | ? | ? | -26% | -24
CCSc1ccc2c(c1)N(CCCN1CCN(C)CC1)c1ccccc1S2 | 18µM* | 26µM* | ? | ? | -57*
Cc1ccc(NC(=O)Cn2c(=O)n(CC(=O)NCCc3ccccc3)c(=O)c3ccccc32)cc1C | nt | ? | 3.3µM* | nt | nt
O=C1c2ccccc2C(=O)C1c1ccncc1 | -5% | ? | 23µM* | -2% | -21
CC(NC(=O)c1c(F)cccc1Cl)c1ccc(-n2ccnc2)cc1 (stereo unspecified) | 4% | 4% | 10% | 9% | 11
SMILES | HT1080-NT tox | TDP1 cell CPT | TDP1 cell noCPT | HT1080 IDH1KD tx | IL1B secr inh
COc1ccc(NC(=O)C2CCCN(c3ncnc4onc(C)c34)C2)cc1OC (stereo unspecified) | nt | ? | 23µM* | nt | nt
COc1ccc(S(=O)(=O)n2cnc3cc(C)c(C)cc32)cc1C | ? | 12µM* | ? | 0% | -53*
Cc1ccc2c(c1)[C@H]1[C@H](CO2)[C@H](c2ccccc2)[C@]2(C)C(=O)Nc3ccc(Br)cc3C(=O)N12 | -27% | ? | 16µM* | ? | ?
COc1ccc(C2(CNC(=O)/C=C/c3ccco3)CCCC2)cc1OC | 5% | ? | ? | ? | 5
O=C(COc1ccc(Cl)cc1)Nc1ccc2c(c1)C(=O)NC2=O | 10% | -12% | 10% | 13% | -4
CCOc1ccc(/C=C2\CCC(C3CCCC3)C2=O)cc1OC (stereo unspecified) | 15% | ? | ? | 0% | -16
Cc1ccc(N2C(=O)SC(Cc3ccccc3)C2=O)cc1 (stereo unspecified) | 2% | ? | ? | 2% | 2
COc1ccc(CNC(=O)CCN2C(=S)NC(C)(C)CC2C)cc1 (stereo unspecified) | 8% | 6% | 10% | 0% | 27
CCC1CN(S(=O)(=O)c2ccc3c(c2)NC(=O)CC(=O)N3)c2cc(Cl)ccc2O1 (stereo unspecified) | -19% | 16µM* | 21µM* | -19% | 55
CCn1c(NC(=O)/C=C/c2ccc(F)cc2)nc2ccccc21 | -29% | ? | 23µM* | -26% | 48
COC(=O)N1C(=O)[C@](c2ccc(OC)cc2)(C(C)C)N1C(=O)OC | -3% | 21µM* | 16µM* | 0% | -92*
Cc1ccc(NC(=O)CN(C)CC(=O)Nc2ccc(N3CCOCC3)cc2)cc1F | 5% | -30% | ? | -7% | -8
COC(=O)c1c(C)oc(C)c1S(=O)(=O)Nc1ccccc1 | 0% | -9% | -26% | 2% | 1
Cc1cc(-c2ccnc(-n3ncc(C(=O)N(C)CC(O)c4ccccc4)c3C)n2)c(C)s1 (stereo unspecified) | nt | 0%[9.04 µM] | -30% | nt | nt
O=C(OCC(=O)N1CCN(C(=O)c2ccco2)CC1)c1cc(-c2ccc(F)cc2)nc2ccccc12 | -13% | -17% | -16% | -24% | -51*
CC(=O)c1ccc(N2CCN(S(=O)(=O)c3cc(-c4noc(C)n4)ccc3C)CC2)cc1 | nt | ? | 2% | nt | nt
COc1ccc(C)cc1NC(C)C(=O)c1c[nH]c2ccccc12 (stereo unspecified) | nt | -14% | ? | nt | nt
C=CC[C@@H](CC(=O)N(CCO)Cc1ccccc1)C(=O)N[C@H](COC(=O)[C@@H](CC=C)Cc1ccc(F)cc1)Cc1c[nH]c2ccccc12 | ? | ? | ? | ? | 0
